Screening data as filed in PubChem BioAssay.
GPR151 activ – activators of human GPR151; Q8TDV0; PathHunter beta-arrestin GPR151 cells, luminescence; activation, % at 11.2 µM; 650,000 compounds, 1% hits; AID 1508602; in the data active means activation above about 4.9%;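 further: 0% = median of compound wells and 100% = cells with positive control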
TEAD-YAP block – TEAD-YAP interaction inhibition; 640,000 compounds, 1.4% hits; HEK-TIYL cells, TEAD-Gal4/YAP UAS-luciferase luminescence; AID 1259422; inhibition, % at 9.12 µM; in the data active means inhibition above about 32%;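 further: 0% = median of test compound wells and 100% = reference inhibitor wells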
FBW7 act – human FBW7 E3 ligase activation, primary screen; Q969H0; AlphaScreen FBW7–phospho-cyclin E peptide binding, activator screen; normalized activity (activation), % at 26.1 µM; 650,000 compounds, 0.13% hits; in the data active means normalized activity above about 1.9%;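 further: purified mutant Fbw7 with reduced substrate affinity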
Target sequence (Q969H0 whole entry, looked up): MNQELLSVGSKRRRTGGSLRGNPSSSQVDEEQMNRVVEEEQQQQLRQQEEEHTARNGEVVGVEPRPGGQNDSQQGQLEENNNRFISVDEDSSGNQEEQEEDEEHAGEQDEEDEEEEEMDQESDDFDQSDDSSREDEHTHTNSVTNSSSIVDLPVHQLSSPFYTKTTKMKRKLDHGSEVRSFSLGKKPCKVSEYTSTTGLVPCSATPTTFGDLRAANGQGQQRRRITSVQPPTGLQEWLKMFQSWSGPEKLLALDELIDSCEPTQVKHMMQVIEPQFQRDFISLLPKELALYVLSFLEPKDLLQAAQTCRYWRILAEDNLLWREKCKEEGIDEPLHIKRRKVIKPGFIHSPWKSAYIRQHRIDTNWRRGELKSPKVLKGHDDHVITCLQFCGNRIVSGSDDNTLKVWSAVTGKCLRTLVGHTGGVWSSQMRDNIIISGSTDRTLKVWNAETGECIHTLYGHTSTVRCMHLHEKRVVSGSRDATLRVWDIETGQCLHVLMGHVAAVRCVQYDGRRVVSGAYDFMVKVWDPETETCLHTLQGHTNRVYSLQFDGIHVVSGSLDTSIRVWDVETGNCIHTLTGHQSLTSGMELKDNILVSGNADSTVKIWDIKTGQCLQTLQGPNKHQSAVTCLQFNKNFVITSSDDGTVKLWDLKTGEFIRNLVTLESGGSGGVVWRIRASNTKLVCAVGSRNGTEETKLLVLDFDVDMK
MITF primary – inhibitors of human MITF | O75030 | AlphaScreen MITF homodimerization, bead proximity signal | inhibition, % at 2.6 µM | 650,000 compounds, 0.91% hits; in the data active means inhibition above about 50%;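 further: 0% = vehicle wells with protein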
GPR151 conf act – confirmation of human GPR151 activators. shares compounds with GPR151 activ. GPR151 PathHunter beta-arrestin cells, luminescence, 90 min; % of EA-reagent control over plate median. activation, % at 11.2 µM. 6,700 tested, under 10 active;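 active means mean percent activation across replicates above the confirmation screen cutoff of 4.91%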
GPR119 ag – activates human GPR119 in a GPR151 counter-screen | shares compounds with GPR151 activ | GPR119 PathHunter beta-arrestin cells, luminescence, 90 min; 0 = compound-well median, 100 = enzyme-acceptor control | activation, % at 11.2 µM | 6,700 compounds, 0.3% hits | AID 1508611;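 active means mean percent activation in the counterscreen above 29.09%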;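 further: counterscreen on off-target GPR119 to flag nonselective hits from the GPR151 activator screen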
* = called active by the depositor; . = no result given; ! = not active in a repeat. Most compounds without a hit are left out; they make up all but 3.4% or so of the library.

SMILES	GPR151 activ	TEAD-YAP block	FBW7 act	MITF primary	GPR151 conf act	GPR119 ag
COc1ccc(O)c(CN(C)CCN(C)C)c1	7.2*	10.5	0.6	8.2	-0.5	-8.9
COc1ccccc1S(=O)(=O)Cc1ccc(C(=O)N2CCOCC2)o1	46.2*	-17.4	0.2	-7.4	0.1	6.0
Cc1ccccc1Nc1nc(N)nc(COC(=O)c2cc(=O)c3ccccc3o2)n1	8.0*	-9.6	-0.2	1.7	-0.9	-1.1
CC1CC(OC(=O)C(O)c2ccccc2)CC(C)(C)C1 (stereo not given)	6.6*	1.3	0.1	-9.0	1.5	-2.2
CC(=O)Nc1cccc(-c2cncc(NCCO)n2)c1	1.4	4.5	0.0	6.6	.	.
Cn1cc(CN[C@H]2C[C@H]3C(=O)N[C@@H](Cc4ccccc4)C(=O)N3C2)c(-c2ccccc2)n1	9.8*	-15.7	-0.1	-19.2	0.2	4.0
COc1ccc(C2CC(=O)c3c(ccc4ccccc34)N2)cc1 (stereo not given)	-1.2	0.1	0.0	11.2	.	.
Cc1c(C(=O)N2CCCCC2)sc(NC(=O)Cc2cccs2)c1C#N	-1.3	-5.3	0.2	8.5	.	.
CCOC(=O)c1ccccc1NC(=O)C(C)N(c1ccc(Cl)cc1)S(C)(=O)=O (stereo not given)	-1.8	3.5	0.3	13.5	.	.
COc1ccc(-c2nc(Nc3cc(Oc4ccc(F)cc4F)cc([N+](=O)[O-])c3)c3ccccc3n2)cc1OC	2.0	-8.4	0.2	-11.6	.	.
O=C(Nc1ccc(Nc2cc(-n3ccnc3)ncn2)cc1)C(c1ccccc1)c1ccccc1	1.0	27.5	0.3	20.6	.	.
CCOC(=O)c1c(NC(=O)c2ccccc2F)sc(C(=O)Nc2ccccc2C)c1C	7.9*	-5.2	-0.1	2.9	1.4	12.5
CC1SC(C)C(=O)N(CC(=O)Nc2ccc3c(c2)OCCO3)C1=O (stereo not given)	-1.1	8.6	1.2	16.4	.	.
OCCNc1nc(Nc2ccncn2)nc2c1ncn2C1CCCCC1	-0.9	-26.8	0.2	15.0	.	.
O=C(CCCCCn1c(=O)[nH]c2ccccc2c1=O)NC1CC1	0.8	3.8	0.2	-1.6	.	.
CCCNc1nc(Nc2nccc3ccccc23)ncc1C	5.1*	39.2*	0.2	0.2	0.3	-1.3
CCc1nc2ccccc2n1CC(O)COc1ccc2ccccc2c1Br (stereo not given)	-1.3	-2.7	0.0	10.8	.	.
CC1=C(C(=O)Nc2nc3ccccc3s2)C(c2ccc(Br)cc2)C2=C(CC(C)(C)CC2=O)N1 (stereo not given)	0.2	1.9	0.1	-13.4	.	.
CCOc1cc(/C=C2/C(=N)N3N=C(C(F)(F)F)SC3=NC2=O)ccc1OCCOc1ccc(C)cc1C	1.2	8.9	-0.1	2.6	.	.
Cc1ccc(-n2c3c(cc(C(=O)Nc4ccc5c(c4)OCCO5)c2=O)C(=O)CCC3)cc1	5.0*	15.8	0.5	9.6	0.1	0.8
CCCN(CCC)C(=O)c1cc(-c2ccco2)[nH]n1	5.2*	-0.6	0.0	-0.6	0.1	-2.7
O=C(CCS(=O)(=O)c1cc2c(cc1Cl)NC(=O)CO2)Nc1ccc(F)cc1F	5.5*	-2.8	0.1	7.0	-1.0	-13.7
COc1ccc(C(=O)N2c3ccccc3CC2C)cc1OC (stereo not given)	6.4*	-0.5	-0.1	-0.6	-0.2	-0.2
COc1ccc(CCNC(=O)c2ccc3c(=O)n(Cc4ccco4)c(=S)[nH]c3c2)cc1OC	-0.6	-8.2	-0.2	-4.9	.	.
COc1ccc(-c2c[n+](CC(=O)OC3CC(C)CCC3C(C)C)c3n2CCCCC3)cc1 (stereo not given)	5.3*	86.2*	0.0	17.9	1.2	-0.9
SMILES	GPR151 activ	TEAD-YAP block	FBW7 act	MITF primary	GPR151 conf act	GPR119 ag
Cc1cc(N2CCN(C(=O)c3ccc(Cl)cc3Cl)CC2)c(F)cc1[N+](=O)[O-]	6.8*	6.3	-0.1	2.1	0.6	6.4
C/C(=N\NC(=O)CN1CCN(Cc2ccc(C)cc2)CC1)c1ccccc1O	0.5	-1.2	-0.2	20.7	.	.
CSc1cccc(NC(=O)CN(c2ccc(F)c(Cl)c2)S(C)(=O)=O)c1	8.5*	4.0	0.1	-9.5	-0.1	4.4
c1cncc(-c2noc(CCC3CCCC3)n2)c1	7.7*	-5.0	-0.1	-11.6	0.6	2.6
Cc1ncc(CO)c(/C=N/NC(=S)Nc2cccc(Cl)c2)c1O	1.1	0.5	-0.6	38.4	.	.
CC(=O)NC1=NC(=O)/C(=C/c2ccc(-c3ccc(C)c(Cl)c3)o2)S1	5.3*	-1.0	0.0	-6.3	0.6	7.5
Cc1cc(C)cc(NC(=O)C2CCN(c3nnc(-n4c(C)ccc4C)s3)CC2)c1	5.5*	5.1	0.0	4.8	0.0	-10.1
Cc1cccc(-c2nc(CS(=O)CC(=O)NC(C)C)c(C)o2)c1 (stereo not given)	0.8	7.2	-0.1	7.1	.	.
CS(=O)(=O)Nc1nc(CC(=O)O)cs1	5.2*	3.3	0.1	-5.0	0.3	5.8
COc1cc(OC)cc(C(=O)N2CCN(C3CCC(c4ccccc4)CC3)CC2)c1 (stereo not given)	-0.8	13.3	0.6	33.7	.	.
O=C1NC(=O)C(=Cc2ccc(OCc3ccccc3)c(C(=O)O)c2)C(=O)N1	5.6*	7.0	-1.0	10.6	0.5	-0.5
NNS(=O)(=O)c1ccc(N2CCCC2=O)cc1	-0.3	7.8	-0.2	-9.0	.	.
O=C(NCCN1CCCCCC1)c1ncoc1-c1ccc(Cl)cc1	5.9*	6.3	-0.4	-20.0	0.3	10.3
O=C(O)/C=C\C(=O)Nc1ccc([N+](=O)[O-])cc1	8.1*	-2.0	-0.2	-3.9	-0.1	-0.6
CC(=O)Nc1ccc(Nc2ncnc3nc(Nc4ccc(N5CCOCC5)cc4)[nH]c23)cc1	0.7	0.1	-0.1	10.3	.	.
C/C(=N\NC(=O)CSc1nnc(SCc2ccccc2)s1)c1cccnc1	0.0	-6.9	-0.1	3.6	.	.
CC1(CCc2ccccc2)NC(=O)N(N)C1=O (stereo not given)	6.7*	15.9	0.3	-2.6	-0.7	-3.4
CN(C)c1ccc(NC(=O)CC(C(=O)O)N2CCNCC2)cc1 (stereo not given)	0.6	-7.6	0.1	-0.1	.	.
CCc1c(C)c2ccc(OCC(=O)OC)c(C)c2oc1=O	5.1*	6.3	0.1	1.9	-0.1	-7.5
COc1ccccc1/C=C(\NC(=O)c1ccccc1)C(=O)Nc1cccc(C(C)=O)c1	5.8*	1.9	0.0	12.3	-1.2	-9.0
COc1ccccc1CN[C@H]1C[C@H]2C(=O)N[C@@H](CO)C(=O)N2C1	5.2*	2.0	0.9	10.6	0.8	14.9
COC(=O)c1ccc(NC(=S)NCCO)cc1	6.3*	-3.0	0.0	12.6	0.5	3.2
CC(C)(CO)NCC(O)COCc1ccc(Cl)cc1 (stereo not given)	-0.3	7.0	0.6	-4.6	.	.
COc1ccc(N2C(=O)c3ccc(C(=O)OCc4cccc([N+](=O)[O-])c4)cc3C2=O)cc1	-0.2	-6.7	-0.1	7.3	.	.
C[C@@H](Nc1nc(-c2cccc3cccnc23)cnc1N)c1ccccc1	-0.5	16.0	0.1	5.7	.	.
